This is a sample that favours compounds with a hit; in the whole collection about 7.5% have one here.
SMN2 splice enh: increases expression of the SMN2 splice variant; AID 1458; hit rate 2.8% among 210,000; Potency, µM (series often up to 46.1 µM), for the others: at the highest dose activity change, positive = activation, most hits filed as activators; HEK293 SMN2-luciferase splicing reporter, luminescence, 30-36 h; note: % of control where 0% means no effect; nearly all actives have a fitted effect of over 55% in size
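qHTS luciferase splicing reporter: luminescence rises when SMN2 exon 7 is included in transfected HEK293 cells. Compound exposure lasted 30-36 h at 37C, with 4.5 mM final sodium butyrate as control, followed by a ONE-Glo read.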
FLuc counter: counter-screen for miR-21 project: firefly luciferase inhibitors or activators | P08659 | purified FLuc, Km substrates, luminescence inhibition | hit rate 6.9% among 360,000 | Potency, µM (titrated, usually from 57.5 µM), for inactives: at the highest dose activity change, negative = inhibition, most hits filed as inhibitors;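 note: plate controls were vehicle for no effect and reference inhibitor for full effect; nearly all actives have a fitted effect of over 55% in size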
Target sequence (P08659 whole entry, looked up): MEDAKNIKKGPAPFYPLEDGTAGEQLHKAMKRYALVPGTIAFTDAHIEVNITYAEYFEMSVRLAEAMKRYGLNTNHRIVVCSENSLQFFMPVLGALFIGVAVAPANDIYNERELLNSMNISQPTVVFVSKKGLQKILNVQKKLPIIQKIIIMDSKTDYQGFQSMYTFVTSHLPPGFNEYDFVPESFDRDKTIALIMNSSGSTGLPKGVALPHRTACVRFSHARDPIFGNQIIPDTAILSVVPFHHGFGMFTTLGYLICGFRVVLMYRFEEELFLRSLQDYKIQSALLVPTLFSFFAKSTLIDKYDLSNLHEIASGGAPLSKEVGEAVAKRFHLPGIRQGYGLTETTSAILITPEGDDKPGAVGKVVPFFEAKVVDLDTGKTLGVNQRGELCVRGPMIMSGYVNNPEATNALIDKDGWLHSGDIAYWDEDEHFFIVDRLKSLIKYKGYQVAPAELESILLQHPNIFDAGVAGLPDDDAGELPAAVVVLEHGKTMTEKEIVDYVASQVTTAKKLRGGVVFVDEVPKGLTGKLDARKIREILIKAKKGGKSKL
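Biochemical qHTS of compounds, final roughly 60 µM downward over six points, against 10 nM purified firefly luciferase using Km concentrations of substrates (10 uM D-luciferin, 10 uM ATP) in Tris acetate pH 7.5 buffer; luminescence output.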
ELG1 genotoxic: inducers of genotoxicity in HEK293T ELG1-luciferase cells | HEK293T ELG1-luciferase reporter, luminescence, 16 h | Potency, µM (top dose mostly 46 µM), for inactives: top-dose activity change, positive = activation, most hits filed as activators | hit rate 1.3% among 330,000; note: % of control where 0% means no effect; nearly all actives have a fitted effect of over 60% in size
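Quantitative HTS format in 1536-well plates. HEK293T ELG1-luciferase reporter cells receive test compound and are incubated 16 hr at 37 °C, 5% CO2; ONE-Glo added, 30 min room temperature, then luminescence read.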
NPC1 prom act: activators of NPC1 promoter; Huh7 NPC1 promoter luciferase reporter, 24 h; hit rate 2.4% among 320,000; Potency, µM (titrated, usually from 9.22 µM), for inactives: at the highest dose activation, most hits filed as activators; AID 485313; note: % of control where 0% means no effect; nearly all actives have a fitted effect of over 60% in size
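Huh7 reporter cells (NPC1 promoter driving luciferase) are dosed with compound for 24 h at 37 °C, 5% CO2; luciferase detection reagent is then added and luminescence measured after 10 min at ambient temperature.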
Rab9 prom act: Rab9 promoter activation; hit rate 2.8% among 320,000; Potency, µM (series often up to 9.22 µM), for the others: at the highest dose activation, negative = inhibition, usual class: activators; Huh7 Rab9 promoter-luciferase reporter, luminescence, 24 h; note: % of control where 0% means no effect; nearly all actives have a fitted effect of over 60% in size
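Luminescence read-out: Huh7 cells stably expressing Rab9-luciferase, treated 24 h with compound at 37 °C, then lysed with luciferase reagent for 10 min at ambient before reading.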
An asterisk follows results filed as active; ? = inconclusive; . = no result shown; [ ] = dose if it differs, or a comment. Calls come from the whole dose curve; as a rule, active = well fitted curve in the direction sought with a large enough effect; inconclusive = small, poorly fitted or top-dose-only effect, or another doubt; inactive = no such curve, though single readings can be large; an effect the other way counts as inactive or inconclusive. Potency is the fitted concentration of half-maximal effect.

SMILES	SMN2 splice enh	FLuc counter	ELG1 genotoxic	NPC1 prom act	Rab9 prom act
Cc1cccc(C(=O)CC(=O)c2cc(Cl)ccc2O)c1	-98.0%	-12.4%	-7.3%	-2.2%	-1.9%
Cc1cc(C)cc(N/C(N)=N/c2nc(C)cc(C)n2)c1	-21.8%	1.7%	-2.3%	-1.2%	-12.5%
COc1ccc(OC)c(S(=O)(=O)N2CCCC(C(=O)N3CCCC3)C2)c1 (centres undefined)	.	-2.0%	0.9%	-4.7%	0.0%
CCc1ccc(C(=O)COC(=O)CNC(=O)CNC(=O)Cc2ccccc2)cc1	-6.7%	?	-1.4%	1.0%	-2.3%
Cc1[nH]c2ccccc2c1C(=O)/C=C/c1ccccc1	27.7%	4.78µM*	13.8%	3.16µM*	?
CN1CCN(C(=O)CN2C(=O)COc3ccc(S(=O)(=O)N4CCOCC4)cc32)CC1	.	1.8%	2.7%	-1.9%	-0.9%
CC1=C(C(=O)N2CCCCC2)C(c2cccs2)NC(=O)N1 (centres undefined)	-7.5%	1.7%	-2.0%	-2.8%	3.5%
COc1ccc(/C=N/Nc2nc3ccccc3c(=O)n2-c2ccccc2)cc1OC	-8.7%[1.84 µM]	1.9µM*	10.1%	17.8%	?
CCOc1ccc(Nc2cc3n(c(=O)n2)CCc2cc(OC)c(OC)cc2-3)cc1	.	13.5µM*	?	-5.3%	-1.0%[1.84 µM]
O=C(NCC1CCCO1)c1cc(-c2ccc(Cl)cc2Cl)on1 (centres undefined)	25.1µM*	3.38µM*	?	3.55µM*	2.82µM*
O=C(OCc1ccc(COC(=O)c2cccnc2Cl)cc1)c1cccnc1Cl	-4.1%	?	-3.5%	-4.6%	-7.0%
Brc1ccccc1OCCOCCOc1cccc2cccnc12	-9.5%	-2.3%	2.8%	0.1%	-2.3%
COc1ccccc1C(=O)NCCC(=O)NC1CCC(C)CC1 (centres undefined)	.	13.5µM*	?	?	3.98µM*
O=C(OCC(=O)N1CCC(Cc2ccccc2)CC1)c1ccccc1F	.	4.26µM*	3.3%	0.7%	2.1%
CCOC(=O)CSc1nc(C)c(CC)c(C)c1C(N)=O	-11.5%	5.2%	3.3%	-2.6%	-1.0%
O=C(CSc1nnc(NC(=O)c2c(F)cccc2F)s1)NC1CCCCC1	.	?	6.3%	8.1%	-0.1%
CN1CCN(c2ccc(-c3cccc(NC(=O)COc4ccc(Cl)cc4)c3)nn2)CC1	.	1.07µM*	2.06µM*	2.82µM*	2µM*
O=C(CSc1n[nH]c(=O)n1C1CC1)c1ccc2c(c1)OCCO2	.	13.5µM*	15.2%	?	?
Clc1ccc(-c2csc(N/N=C\c3cccnc3)n2)cc1	-23.6%	?	0.2%	7.6%	4.3%
CN1CCN(C(=S)c2ccc(-c3cccc([N+](=O)[O-])c3)o2)CC1	.	6.75µM*	10.3µM*	2.24µM*	2.24µM*
COC(=O)C(C)Oc1ccc(-c2nccc(-c3ccccn3)n2)cc1 (centres undefined)	.	19µM*	1.1%	13.5%	8.8%
NC1=NC[C@H](c2ccccc2)N1CCc1cc(C(F)(F)F)cc(C(F)(F)F)c1	.	-2.1%	0.8%	-14.2%	-3.6%
COc1ccccc1/C=N/NC(=O)c1cc2c(OC)c(OC)ccc2[nH]1	.	13.5µM*	1.0%	-8.6%	-2.0%
C=CCNC(=O)c1ccc(-c2ccc([N+](=O)[O-])cc2)o1	15.1%	?	7.2%	7.9%	8.7%
COc1cccc(NC(=O)c2ccc3c(c2)CCN3S(C)(=O)=O)c1	29.8%	16.9µM*	4.6%	27.3%	?
SMILES	SMN2 splice enh	FLuc counter	ELG1 genotoxic	NPC1 prom act	Rab9 prom act
Cc1ccc(C(=O)/C=C\Nc2ccc(C)c(C)c2)cc1	11.2µM*	2.13µM*	?	2µM*	1.58µM*
Cc1ccc2oc(C(=O)Nc3sc4c(c3C(=O)NCC3CCCO3)CCC4)cc(=O)c2c1 (centres undefined)	0.6%	3.0%	.	.	.
CCCc1c(CC)c(=N)c2ccccc2n1C	-17.9%	-10.8%	-6.7%	-4.9%	-14.9%
Cc1ccc(-c2csc(NC(=O)c3ccccc3F)c2C(=O)O)cc1	.	21.3µM*	-4.0%	?	4.2%[1.84 µM]
O=C(NCCCO)c1ccc2nc(-c3ccco3)c(-c3ccco3)nc2c1	-16.9%	19µM*	-5.7%	-0.4%	1.6%
CCn1cc(C(=O)NCc2ccc3c(c2)OCO3)c(=O)c2cc(S(=O)(=O)N(C)C)ccc21	-24.4%	-6.5%	-2.6%	-1.1%	-6.8%
O=C(COC(=O)/C=C/c1ccco1)Nc1ncc(Cl)cc1Cl	-14.9%	0.9%	-0.8%	-2.2%	1.3%
CC(C)(C)c1cc(-n2ccnc2)n2ncc(-c3ccc(Cl)cc3)c2n1	?	?	?	-1.9%	13.4%
COc1ccccc1-c1cc2ccccc2[nH]1	12.6µM*	15.1µM*	?	29.6%	?
COc1cc2ccccc2cc1C(=O)Nc1ccc(N2CCN(C)CC2)cc1	49.7%	4.78µM*	14.1µM*	?	3.55µM*
O=c1ccnc(S/C=C/c2ccccc2)[nH]1	16.2%	19µM*	13.5%	?	16.0%
O=C(O)c1cccc(NC(=O)c2ccc3c(c2)C(=O)N(Cc2ccco2)C3=O)c1	.	0.953µM*	1.0%	0.0%	-2.8%
CC(=O)Nc1ccc(Nc2nnc(-c3ccc(C)c(S(N)(=O)=O)c3)c3ccccc23)cc1	-5.3%	-9.9%	4.9%	-10.2%	0.0%[1.84 µM]
CCOC(=O)c1ccc(NC(=O)NC2CC3CCC(C2)N3C(=S)NC)cc1 (centres undefined)	-6.8%	-4.6%	7.6%	-7.0%	-5.0%
O=C(NNc1nc2ccccc2s1)Nc1ccc(Cl)c(Cl)c1	.	?	2.2%	2.3%	-6.0%
COc1ccc(-c2n[nH]c(C)c2-c2ccc(Cl)cc2)c(O)c1	-15.5%	1.4%	-6.1%	1.8%	2.9%
Cc1ccc([N+](=O)[O-])cc1NC(=O)c1ccc2c(c1)OCO2	-8.0%	-11.8%	-6.5%	-0.3%	-0.7%
COc1ccccc1OCC(=O)Nc1ccc(-c2nnc(-c3ccco3)o2)cc1	5.62µM*	0.7%	3.8%	10.3%	21.2%
COc1ccccc1NC(=O)c1cc2cc(Br)ccc2cc1O	.	16.9µM*	-10.3%	1.2%	-4.6%
Cc1ccc(OCC(=O)Nc2nc(-c3ccc(Br)cc3)ns2)cc1C	.	-6.2%	.	.	.
O=C(N/N=C/c1cccs1)c1ccc(NC(=O)c2ccccc2Cl)cc1	.	-3.9%	-2.7%	1.0%	-2.2%
COc1ccc(Cl)cc1Nc1nnc(-c2ccncc2)s1	.	-2.5%	5.1%	1.5%	1.0%
COc1ccc(-c2[nH]ncc2/C=N\NC(=O)c2ccc(C(C)(C)C)cc2)cc1OC	?	1.35µM*	3.0%	1.1%	3.8%
CCOC(=O)C(=CNc1cccc(C)c1C)C(=O)OCC	7.1%	?	1.5%	0.9%	-3.4%
S=c1[nH]nc(-c2ccccc2Cl)n1/N=C/C=C/c1ccco1	.	-0.6%	0.1%	-1.5%	0.9%

Compound activity deposited in PubChem BioAssay by National Center for Advancing Translational Sciences (NCATS).
